# From PubChem BioAssay (NCI)
# Values joined by “and” are separate entries in the source; they are usually repeats but may differ in a detail not shown here. Equal values may be shown once. The panel holds about 83,000 compounds, 20% with a hit somewhere; the sample as a whole holds those more often.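 Cell lines were cultured in 96-well plates, exposed to a single compound concentration, and assessed for percent growth 48 hours later.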 Active and inactive are the calls of the source.
# Tested on: PC-3 prostate
# Assay: NCI-60 one-dose screen, 48 h (100 = growth as untreated, 0 = no growth, -100 = all killed)
# Conditions: 4.75 µM
# Method: Growth inhibition of the PC-3 human tumor cell line is measured as a screen for anti-cancer activity. Cells are grown in 96 well plates and exposed to the test compound for 48 hours. Compounds are tested at a single concentration, which is 10^-5 M for most compounds. The reported endpoint is percent growth (GI% or GIPRCNT), where numbers from 0 - 100% represent growth inhibition, and numbers from -100% - 0 represent cell death. For example, a value of 40 represents 60% growth inhibition. A value of 0 means no net growth occurred over the course of the experiment. A value of -40 indicates 40% of cells at the beginning of the experiment died by the end of the experiment. A value of -100 means all cells are dead at the end of the experiment.
# NCI-60 Human Tumor Cell Lines Screen was performed using the standard one-dose NCI protocol, which is described in more detail at https://dtp.cancer.gov/discovery_development/nci-60/default.htm.
# Compounds with GIPRCNT values below 10 were considered active. Activity score was based on GIPRCNT using the following formula: […]
# Score is 0 for GIPRCNT values of 100 or above, 50 for GIPRCNT values of 0, and 100 for GIPRCNT values of -100.
row,Structure (SMILES),growth
1,CC(=O)OCC1OC([S-])C(OC(C)=O)C(OC(C)=O)C1OC(C)=O.[Au+].c1ccc(CN2[CH-]N(Cc3ccccc3)C(c3ccccc3)=C2c2ccccc2)cc1,4.86% (active)

# Same assay, conditions: 10 µM
row,Structure (SMILES),growth
1,CC(=O)OCC1OC([S-])C(OC(C)=O)C(OC(C)=O)C1OC(C)=O.[Au+].c1ccc(CN2[CH-]N(Cc3ccccc3)C(c3ccccc3)=C2c2ccccc2)cc1,9.73% (active)

# Same assay, conditions: 10 µM unless noted
row,Structure (SMILES),growth
1,NC(N)=NC(N)=Nc1ccc(Cl)cc1,89.5% (inactive)
2,C[C@H](O)CCC(=O)c1ccoc1,95.7% (inactive)
3,CCC1(CCSC#N)C(=O)NC(=O)NC1=O,92.5% (inactive)
4,C#COc1cccc(Nc2ncnc3cc(NC(=O)CF)ccc23)c1,36% [6.25 µM] (inactive)
5,CC1(C)C2CCC1(CS(=O)(=O)O)C(=O)C2 (stereo not given),94.6% (inactive) and 94.5% (inactive)
6,CCCC[C@H]1C(=O)O[C@H](C)[C@H](NC(=O)c2cccc(NC=O)c2O)C(=O)O[C@@H](C)[C@@H]1OC(=O)CC(C)C,32.9% (inactive)
7,c1ccc2c(c1)sc1ccccc12,84.7% (inactive)
8,CN(C)[C@@H]1C(=O)C(C(N)=O)=C(O)[C@@]2(O)C(=O)C3=C(O)c4c(O)ccc(Cl)c4[C@@](C)(O)[C@H]3C[C@@H]12,81.6% (inactive)
9,Cc1cc(N(CCCl)CCCl)ccc1C=Nc1ccc(-c2csc(-c3ccccc3)n2)cc1,69.6% (inactive)
10,O=[N+]([O-])c1ccc(P(=O)(O)O)cc1,91.3% (inactive)
11,Cn1cc(-c2csc(-c3cn(CCCCN4CCOCC4)c4ccc(F)cc34)n2)c2cccnc21,49.3% (inactive)
12,CC[C@H](C)[C@H]1O[C@]2(C=C[C@@H]1C)C[C@@H]1C[C@@H](C/C=C(\C)[C@@H](O[C@H]3C[C@H](OC)[C@@H](O[C@H]4C[C@H](OC)[C@@H](NC)[C@H](C)O4)[C@H](C)O3)[C@@H](C)/C=C/C=C3\CO[C@@H]4[C@H](O)C(C)=C[C@@H](C(=O)O1)[C@]34O)O2,-16.2% (active)
13,CC1(C)CN=C(NN=C(/C=C/c2ccc(C(F)(F)F)cc2)/C=C/c2ccc(C(F)(F)F)cc2)NC1,24.7% (inactive)
14,C=CC1CN2CCC1CC2C(O)c1ccnc2ccccc12 (stereo not given),55.8% (inactive)
15,CNC(=O)O/N=C(\SC)C(=O)N(C)C,85% (inactive)
16,O=[N+]([O-])c1c(Cl)cc(Cl)c([N+](=O)[O-])c1Cl,83.2% (inactive)
17,O=C(O)c1ccccc1N(CCO)CCCl,87.6% (inactive)
18,C[N+]1(C)CCCC1c1cccnc1 (stereo not given),97.6% (inactive)
19,CCOC(=O)P(=O)(OCC)OCC,92.5% (inactive)

row,Structure (SMILES),growth
1,CC[PH+](CC)CC.O=COC1OC([S-])C(OC=O)C(OC=O)C1OC=O.[Au+] (stereo not given),-7.17% (active)
2,COc1ccc(N(CC(=O)NCCC[Te]c2ccccc2)C(=O)c2ccccc2)cc1,7.26% (active)
3,C[C@]12CC[C@H]3[C@@H](CC=C4c5nc(-c6ccc(Br)cc6)sc5CC[C@@]43C)[C@@H]1CC[C@@H]2O,101% (inactive)
4,O=S(=O)(c1ccc(O)cc1)c1ccccc1O,89% (inactive)
5,O=C(CBr)OCCOC(=O)CBr,84.1% (inactive)
6,CCC(=O)C(CC(C)[N+](C)(C)C)(c1ccccc1)c1ccccc1 (stereo not given),103% (inactive)
7,O=C(Cc1ccccc1)c1ccccc1,98.2% (inactive)
8,CC[C@H](C)[C@H](NC(=O)[C@H]1CCCCN1C)C(=O)N(C)[C@H](CCc1nc(C(=O)N[C@@H](Cc2ccccc2)C[C@H](C)C(=O)O)cs1)C(C)C,29.1% (inactive)
9,CCCCCCCCCCCCCCCC[n+]1ccccc1,-48.7% (active) and -80.9% (active)
10,CC(C)CCC1C(=O)NC(=O)NC1=O,98% (inactive)
11,N#CCN(CC#N)[N+](=O)[O-],95.4% (inactive)
12,O=C(O)c1cc([N+](=O)[O-])cc([N+](=O)[O-])c1,84.6% (inactive)
13,Oc1cc(Cl)ccc1Oc1ccc(Cl)cc1Cl,39% (inactive)
14,CN1CCC2(CC1)C(C#N)C(=O)NC(=O)C2C#N (stereo not given),101% (inactive)
15,CC(C)COC(=O)Cc1ccccc1,97.6% (inactive)
16,C/C(=C(\c1ccc(OCCN2CCOCC2)cc1)c1ccc(OC(=O)Cc2ccccc2)cc1)c1ccc(Cl)cc1,68.2% (inactive)
17,CNC(=O)Oc1ccc(Cl)cc1SSc1cc(Cl)ccc1OC(=O)NC,73% (inactive)
18,N#CC(N)c1ccccc1 (stereo not given),104% (inactive)
19,N#CC(C#N)=C(C#N)C#N,96.8% (inactive)
